In PubChem BioAssay (NCATS):
Results filed as inconclusive are left out. Where a call stands in place of a potency, no number is given. The source made the active and inactive calls. The call rests on the fitted dose curve; in most records, active means well fitted cell-killing curve with a large enough effect; inconclusive means small, poorly fitted or top-dose-only effect, or effect the other way; inactive means flat fitted curve, though single readings scatter.

assay: Identifying Small Molecule Inhibitors of Pancreatic Cancer Stem Cells (SN12C, Spheroid) (AID 1259360); settings: Potency: SN12C spheroid viability; series mostly up to 46.1 µM
Source text: Progenitor-like cancer cells, often referred to as cancer stem cells (CSC), are believed to be the drivers of therapeutic resistance and rapid recurrence. CSCs are postulated to reside in specific niches characterized by low oxygen tension, limited nutrient supply, and high redox load. Selectively targeting CSC, alone or in combination with cytotoxic agents, as a means to produce durable remissions is an appealing concept. Modeling these cells in in vitro setting is an important step in finding new therapies and/or targets. Multiple reports highlight that forcing cells in culture into 3-dimensionaly architectures (spheroids) re-establishes key progenitor-like transcriptional signatures. Pancreatic cancer is among the diseases with the most dismal outlook which is driven, largely, by recurance following front-line therapies. […] In hopes of deriving new insight into the targeting of these pancreatic CSCs we examined three established pancreatic cancer cell lines in cytotoxicity assays versus a collection of approved and investigational drugs. Importantly, we screened these lines as traditional monolayer (2D) and spheroid (3D) formats to gain an appreciation of agents with differential activity.
Multicellular tumor spheroids from Panc1, MiaPaCa-2, and the primary low-passage tissue culture line SB.06 were seeded in stem cell media (SCM) in nonadherent 6-well plates coated with hydrogel (Corning Life Sciences, Chelmsford, Mass) and pancreatic spheres generated for 14 days before screening. Cells were seeded into 1536-well solid-bottom white tissue culture treated Greiner Bio One Plates (789173-F) using a MultiDrop Combi (Thermofisher Scientific) dispenser and a small sterile cassette. One column was media alone to be used as a :"no cells" control. The plates were then covered with sterilized stainless steel gasketed lids from Kalypsys. After allowing cells to attach for 4 hours, 23 nL of test compound or control (negative control DMSO and positive control 9.2 uM Bortezomib-final) were added from a 1536-well polypropylene compound source plate to each well using a 1536 head pin tool from Kalypsys. Cells were then incubated for 48 hours at 37C, 95% relative humidity and 5% CO2. After 48 hours, plates were removed from the incubator and 3 uL of CellTiter-Glo (Promega) was added using an Aurora Flying Reagent Dispenser Bioraptor. Plates were incubated at room temperature for 10 minutes prior to reading the luminescence on the Viewlux (PerkinElmer). The relative luciferase units are used to calculate the percent activity using the activity of DMSO in the cells and no cells columns for normalization of no inhibition and full inhibition respectively.
Potency means the concentration at half of the fitted maximal effect.

Row | SMILES | Potency
1 | CC(C)n1c(C=C[C@H](O)C[C@H](O)CC(=O)O)c(-c2ccc(F)cc2)c2ccccc21 | inactive
2 | OCCn1cc(-c2ccc3c(c2)CCC3=NO)c(-c2ccncc2)n1 | inactive
3 | CCC(=O)N1CCN(c2ccc(-n3c(=O)ccc4cnc5ccc(-c6cnc7ccccc7c6)cc5c43)cc2C(F)(F)F)CC1 | 0.0526 µM (active)
4 | CC(=O)NCCC(=O)N[C@@H](CCC(N)=O)C(=O)N[C@@H](CO)C(=O)N[C@@H](CCC(N)=O)C(=O)N[C@@H](CCC(N)=O)C(=O)N[C@H](C(=O)N[C@@H](Cc1ccccc1)C(=O)N[C@]1(C)CCCCCCC=CCCC[C@@](C)(C(=O)N[C@@H](CCC(N)=O)C(=O)N[C@@H](CC(N)=O)C(N)=O)NC(=O)[C@H](CC(C)C)NC(=O)[C@H](CC(C)C)NC(=O)[C@@H](CCCNC(=N)N)NC(=O)[C@H](Cc2c[nH]c3ccccc23)NC(=O)[C@H](CC(C)C)NC(=O)[C@H](CC(N)=O)NC1=O)[C@H](C)O | inactive
5 | Cc1cccc(Nc2nc(N[C@@H]3CCCC[C@H]3N)ncc2C(N)=O)c1 | inactive
6 | COc1ccc2c(c1)CC[C@H]1[C@@H]2CC[C@]2(C)[C@@H](NCCCCCCN3C(=O)C=CC3=O)CC[C@H]12 | 20.9 µM (active)
7 | COc1nc(C)cnc1NS(=O)(=O)c1cccnc1-c1ccc(-c2nnco2)cc1 | inactive
8 | O=C1C(CCC(O)c2ccc(F)cc2)C(c2ccc(O)cc2)N1c1ccc(F)cc1 (centres undefined) | inactive
9 | CNC(=O)c1cc(Oc2ccc(NC(=O)Nc3ccc(Cl)c(C(F)(F)F)c3)c(F)c2)ccn1 | 18.7 µM (active)
10 | COc1c(C)cnc(Cn2cnc3c(Cl)nc(N)nc32)c1C | 0.264 µM (active)
11 | Cc1nn(Cc2ccccc2Cl)c(C)c1CN(C)CC(O)COc1ccc(Cl)cc1 (centres undefined) | inactive
12 | C[C@@H](O[C@H]1OCCN(Cc2n[nH]c(=O)[nH]2)[C@@H]1c1ccc(F)cc1)c1cc(C(F)(F)F)cc(C(F)(F)F)c1 | 20.9 µM (active)
13 | CCNC(=O)c1noc(-c2cc(C(C)C)c(O)cc2O)c1-c1ccc(CN2CCOCC2)cc1 | 0.0074 µM (active)
14 | O=C(Nc1ccc(OC(F)(F)F)cc1)c1sccc1NCc1ccnc2ccccc12 | 23.5 µM (active)
15 | CCCCOCCOc1nc(-c2ccc(C(=O)O)c(F)c2)sc1C | inactive
16 | CN(C)CCN(C)C(=O)c1ccc(NC(=O)Nc2ccc(-c3nc(N4CCOCC4)c4ccn(CC(F)(F)F)c4n3)cc2)cc1 | 0.264 µM (active)
17 | CC1=C[C@@H]2[C@@H]([C@@H](O)C[C@@]3(C)[C@H]2C[C@@H](C)[C@]3(O)C(=O)CO)[C@@]2(C)Cc3cnn(-c4ccccc4)c3C=C12 | 26.4 µM (active)
18 | CC(C)(C)c1[nH]cnc1C=c1[nH]c(=O)c(=Cc2ccccc2)[nH]c1=O | 14.8 µM (active)
19 | COC(=O)Nc1ccc(-c2nc(N3CCOCC3)c3cnn(C4CCN(C(=O)OC)CC4)c3n2)cc1 | 1.05 µM (active)
20 | CC(O)=C(C#N)C(=O)Nc1ccc(C(F)(F)F)cc1 | inactive
21 | CCOC(=O)[C@@H](N)CCC(=O)N[C@@H](CSCc1ccccc1)C(=O)N[C@@H](C(=O)OCC)c1ccccc1 | inactive
22 | CCC=CC[C@H]1C(=O)CC[C@@H]1CC(=O)OC | inactive
23 | COc1cccc(OC)c1-c1cc(C(=O)NC2(C(=O)O)C3CC4CC(C3)CC2C4)nn1-c1ccnc2cc(Cl)ccc12 (centres undefined) | inactive
24 | Cn1cc(-c2ccc3nnc(Sc4ccc5ncccc5c4)n3n2)cn1 | inactive
25 | CN(C)CCCNC(=O)c1ccc(-c2cc(O)c3ncccc3c2)cc1 | inactive
26 | O=C(O)c1ccc(O)c2ncc(N3CCOCC3)cc12 | inactive
27 | CN1C(=O)C(Cc2c[nH]c3ccccc23)NC1=S (centres undefined) | inactive
28 | NC(=O)c1ccc(N(C(N)=O)c2c(F)cccc2F)nc1-c1ccc(F)cc1F | inactive
29 | COc1cc2c(cc1OC)CC(=O)N(CCCN(C)C[C@H]1Cc3cc(OC)c(OC)cc31)CC2 | inactive
